# Assay outcomes as filed in PubChem BioAssay.
# Only some compounds are listed: those with a hit (about 1.1% of all), similar ones and a draw of the others.
# AmpC no deterg: blocks E. coli AmpC beta-lactamase in detergent-free assay | AmpC nitrocefin hydrolysis, absorbance 480 nm, 0.0001% Triton | Potency, µM (series often up to 57.1 µM), inactives show at the top dose activity change, negative = inhibition, hits mostly inhibitors | 0.52% of 330,000 active | AID 485341;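 further: plate controls were no compound for no effect and no enzyme for full effect; nearly all actives have a fitted effect of over 20% in size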
# Target sequence (P00811 whole entry, looked up): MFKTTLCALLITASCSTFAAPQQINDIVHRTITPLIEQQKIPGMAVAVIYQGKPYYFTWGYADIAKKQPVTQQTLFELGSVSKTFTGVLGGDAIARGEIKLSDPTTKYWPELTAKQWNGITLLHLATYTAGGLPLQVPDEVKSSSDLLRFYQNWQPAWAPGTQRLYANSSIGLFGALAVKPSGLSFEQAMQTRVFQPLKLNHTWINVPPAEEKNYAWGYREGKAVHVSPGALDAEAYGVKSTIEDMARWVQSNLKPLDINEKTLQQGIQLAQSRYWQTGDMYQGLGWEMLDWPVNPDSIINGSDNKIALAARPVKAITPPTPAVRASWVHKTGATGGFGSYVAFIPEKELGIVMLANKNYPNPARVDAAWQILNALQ
#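 20 mM phosphate pH 7.0 + 0.01% (detergent screen) or 0.0001% Triton X-100; 5.3 nM AmpC reagent; cpd preinc 15 min RT; nitrocefin (800 uM stock) to start; A480 q20 s × 4 min; Activity was normalised to no-enzyme and no-compound control wells.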
# AmpC detergent: AmpC beta-lactamase inhibition with detergent present; AmpC hydrolysis of nitrocefin, absorbance 480 nm, 0.01% Triton; Potency, µM (series often up to 114 µM), for inactives: at the top dose activity change, negative = inhibition, most hits filed as inhibitors; 0.041% of 370,000 active; AID 485294;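 further: 0% = no-compound wells and -100% = no-enzyme wells; nearly all actives have a fitted effect of over 25% in size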
#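 20 mM phosphate pH 7.0 + 0.01% (detergent screen) or 0.0001% Triton X-100; 5.3 nM AmpC reagent; cpd preinc 15 min RT; nitrocefin (800 uM stock) to start; A480 q20 s × 4 min; Activity was normalised to no-enzyme and no-compound control wells.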
# Vaccinia Venus: vaccinia inhibition (Venus reporter); Potency, µM (top dose mostly 36.5 µM), without a hit: at the top dose activity change, negative = inhibition, most hits filed as inhibitors; 0.46% of 330,000 active; Vaccinia virus Venus reporter expression, fluorescence; calls by dose curve; tested in A549 cells; further: nearly all actives have a fitted effect of over 30% in size
# Vaccinia mCherry: vaccinia inhibition (mCherry reporter). Vaccinia virus mCherry reporter infection, fluorescence. Potency, µM (highest dose often 36.5 µM), for the others: top-dose activity change, negative = inhibition, hits mostly inhibitors. 0.63% of 310,000 active; calls by dose curve; tested in A549 cells; further: nearly all actives have a fitted effect of over 35% in size
# The depositor's hits bear a star; i = inactive; ? = inconclusive; . = no result shown; ! = a repeat was not active; [ ] = dose if it differs, or a comment. Unless noted, the call rests on the fitted dose curve; in most records, active means well fitted curve in the direction sought with a large enough effect; inconclusive means small, poorly fitted or top-dose-only effect, or another doubt; inactive means no such curve, though single readings can be large; an effect the other way counts as inactive or inconclusive. Unless noted, on the % scale 0 is the no-effect control and ±100 the full control effect; potency means the concentration at half of the fitted maximal effect.
SMILES,AmpC no deterg,AmpC detergent,Vaccinia Venus,Vaccinia mCherry
Cc1ccc(Nc2nc(NCc3ccco3)c3ccccc3n2)cc1,-29.8%,0.8%,11.2µM*,?
Cn1nnnc1SCC(=O)N1c2ccccc2Sc2ccc(Cl)cc21,1.26µM*,1.4%,3.3%,3.6%
COc1cc(C2OC(=O)c3c2ccc(OC)c3OC)ccc1O (stereo unspecified),1.3%,-12.6%,.,.
COc1ccc(/C=C(/CC(=O)NCc2ccc(Cl)cc2)c2nc3ccccc3s2)cc1,17.8µM*,3.3%,-14.5%,?
CCOC(=O)C1=CCN(S(=O)(=O)c2ccc(F)cc2)C1c1ccc(Cl)c(Cl)c1 (stereo unspecified),.,.,12.6µM*,7.94µM*
COc1cccc(NC(=O)N[C@@H](Cc2ccccc2)C(=O)O)c1,2.24µM*,2.8%,5.5%,.
CC(C)=CCCC1(C)C=Cc2c(O)c3c(c(CC=C(C)C)c2O1)OC12C(=CC4CC1C(C)(C)OC2(C/C=C(/C)C(=O)O)C4O)C3=O (stereo unspecified),.,.,11.2µM*,12.6µM*
COC(=O)c1ccc(CSc2nc3scc(-c4cccs4)c3c(=O)[nH]2)o1,10µM*,-10.3%,.,.
FC(F)(F)c1cccc(N2CCN(C(=S)NC3CCCC3)CC2)c1,0.251µM*,4.9%,?,.
COc1ccc(-c2ccc(-c3nc4c(c(=O)[nH]c(=O)n4Cc4ccccc4)n3C)o2)c([N+](=O)[O-])c1,-1.8%,4.3%,4.3%,-7.1%
O=c1c2ccccc2sc2c(CO)ccc(NCCN3CCCCC3)c12,.,.,10µM*,?
Cc1ccc(Cl)cc1N1CCN(C(=O)c2cccn2-c2nnc(N3CCCCC3)s2)CC1,.,-0.8%,-18.9%,-13.0%
O=C(NCCc1nnc2n1CCN(Cc1ccc(F)c(F)c1)CC2)c1ccoc1,.,.,-7.1%,-9.4%
CSc1ncccc1C(=O)NCC1Cc2cc(-c3cnccn3)cc(Cl)c2O1 (stereo unspecified),.,.,-12.5%,i
O=C(NNC(=S)Nc1ccc(Cl)cc1)c1ccccc1OC(F)F,-45.3%,?,?,12.6µM*
CCCOc1ccc(C(=O)Nc2cccc(-c3nc4ccccc4[nH]3)c2)cc1,.,2.5%,-20.8%,18.1%
Cc1ccc(-n2nnnc2SCC(=O)Nc2sc(C)c(C)c2C#N)cc1C,0.316µM*,-2.0%,-12.6%,-12.6%
Oc1ccccc1C(Nc1nccs1)c1ccc2cccnc2c1O (stereo unspecified),-58.0%,-8.0%,?,8.91µM*
CCCCCCCCN1[C@@H](CC(C)=O)c2ccc(/C=C/C(C)=O)cc2S1(=O)=O,.,.,-5.4%,-15.8%
Cc1[nH]c2ccccc2c1/C=C/c1cc[n+](C)cc1,4.2%,?,27.0%,-21.9%
CC(=O)Oc1ccccc1C(=O)C=Cc1cccc([N+](=O)[O-])c1,.,.,?,14.1µM*
CCN(C(=O)c1cc2c(=O)oc3ccccc3c2s1)c1ccccc1F,.,1.2%,-7.4%,-8.8%
O=C1c2cccc3cccc(c23)C(=O)N1OS(=O)(=O)c1ccc(Cl)cc1,-26.9%,-12.3%,-3.8%,i
COc1ccccc1C1CN(CC(=O)NCC2OCCc3ccccc32)Cc2ccccc2O1 (stereo unspecified),.,.,-3.9%,-14.4%
CC(=O)OCCCNc1cc(Sc2nc3ccccc3s2)c2nonc2c1[N+](=O)[O-],-19.5%,-12.7%,-2.4%,-2.6%
SMILES,AmpC no deterg,AmpC detergent,Vaccinia Venus,Vaccinia mCherry
CC[N+](CC)(CC)c1ccc(/C=C/c2ccc3ccccc3n2)cc1,.,.,i,i
c1ccc(-c2sc3ccccc3c2-c2ccc(OCCN3CCCC3)cc2)cc1,87.7%,.,14.1µM*,?
CC(C)NS(=O)(=O)c1ccc2[nH]c3nc(SCC(=O)Nc4ccc(F)c(F)c4)nnc3c2c1,.,.,-7.6%,-19.1%
Cc1ccccc1NC(=O)C1CCCN(S(=O)(=O)c2cccc3cccnc23)C1 (stereo unspecified),5.01µM*,?,-5.0%,-10.3%
OCCCc1nc2n(n1)C(c1cccs1)C=C(c1ccc(Br)cc1)N2 (stereo unspecified),115.8%,-12.2%,.,.
O=C(CCCCn1c(=O)c2ccccc2n(CC(=O)NC2CCCC2)c1=O)NC1CCCC1,-9.6%,-2.9%,-7.1%,-14.7%
COc1ccccc1C(=O)N[C@@H]1c2ccccc2C2(CCN(Cc3cccnc3)CC2)[C@H]1O,.,.,-8.0%,-15.5%
COc1cccc(NC(=O)Nc2nnc(CC(=O)Nc3ccccc3)s2)c1,11.2µM*,-6.0%,.,.
COCC(=O)Nc1cc(C(=O)N2CCC(c3ccccc3)CC2)cc2nc(-c3ccccc3)n(C)c12,.,.,-1.9%,i
NC(=O)CSc1nnc(-c2ccc(S(=O)(=O)N3CCCC3)cc2)o1,-5.3%,1.3%,3.16µM*,?
COc1cc(OC)c2c(-c3cccc(-c4ccc(CO)cc4)c3)cc(=O)oc2c1,-5.9%,.,10µM*,?
CCN1CCCC1CNC(=O)c1cnn(-c2nccc(-c3cccs3)n2)c1C1CC1 (stereo unspecified),.,.,-5.6%,-8.6%
CC1=C(O)C(=O)C=C2C1=CC=C1[C@]2(C)CC[C@@]2(C)C3C[C@](C)(C(=O)O)CC[C@@]3(C)CC[C@@]12C (stereo partly specified),.,.,11.2µM*,14.1µM*
COc1cccc(NS(=O)(=O)c2ccc3[nH]cc(C(=O)NCCc4ccc(C)cc4)c(=O)c3c2)c1,6.31µM*,-13.2%,-10.3%[7.34 µM],-8.6%[7.34 µM]
Cc1cccc(NC(=O)Cn2cc(C(=O)c3ccco3)c3ccccc32)c1C,.,-7.8%,?,-6.0%
CCCOC(=O)C1=C(C)CS[C@@H]2[C@H](NC(=O)COc3ccccc3)C(=O)N12,.,.,?,-11.3%
Cc1ccc(-c2nn(-c3ccccc3)cc2C=C2C(=O)CC(C)(C)CC2=O)cc1,-24.3%,-8.3%,-15.8%,-17.3%[1.46 µM]
CC(=O)Nc1ccc(CNc2nc(NC(C)C)nc3cc(-c4ccccc4)sc23)cc1,.,.,11.2µM*,?
Cc1c(Cl)cccc1NC(=O)COC(=O)c1c2c(nc3ccccc13)CCN(Cc1ccccc1)C2,8.4%,0.7%,?,11.2µM*
S=c1[nH]nc(-c2ccccc2)n1/N=C/C=C/c1ccco1,-55.6%,-13.0%,-5.9%,i
COc1ccccc1-c1cc(NC(C)=O)c2ncc(-c3cccc(C(F)(F)F)c3)n2c1,.,.,-9.3%,-0.5%
O=C(CNC(=O)c1ccccc1O)N/N=C/c1cc(Br)ccc1OC(=O)/C=C/c1ccco1,3.16µM*,-13.8%,-22.4%,?
CC(C)c1ccc2[nH]c(O)c(N=NC(=O)c3cccc(S(=O)(=O)N4CCCCC4)c3)c2c1,6.31µM*,-2.7%,-25.0%,?
CCOc1ccc(C=NNc2ccc(S(=O)(=O)Nc3ccccc3C(=O)O)cc2[N+](=O)[O-])cc1,28.2µM*,.,-2.7%,5.4%
Cc1ccc2c(c1N)C(=O)c1ccccc1C2=O,-10.0%,-4.2%,53.3%,-13.8%
COc1ccccc1CNC(=O)c1ccc(-c2ccccc2C(F)(F)F)o1,-21.1%,?,?,11.2µM*
CC(=O)N(c1ccc2oc(=O)sc2c1)S(=O)(=O)c1ccc(C(=O)O)cc1,-36.0%,?,0.2%,-1.3%
COC(=O)COc1cccc2c(=O)n(CC(=O)N3CCCc4ccccc43)ccc12,0.631µM*,?,-1.4%,i
